Sampled rows, rich in hits. Any-hit rate of the full collection: about 11%.
Pf growth 48h = P. falciparum growth inhibition at 48 hours (one generation). P. falciparum luciferase growth in erythrocytes, 48 h. 5.9% of 310,000 active. Potency, µM (doses to about 28.7 µM), without a hit: at the highest dose activity change, negative = inhibition, hits mostly inhibitors. AID 504832
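Luciferase-expressing P. falciparum in infected erythrocytes (2% hematocrit, 0.1% parasitemia final) in RPMI 1640/0.5% Albumax were exposed to compound for 48 hours at 37 C, 5% CO2; growth read as luminescence.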
AMA1-RON2 inh = AMA1-RON2 (P. falciparum) interaction inhibition; AlphaScreen AMA1-biotinylated RON2 peptide binding; Potency, µM (series often up to 58.2 µM), inactives show at the top dose activity change, negative = inhibition, hits mostly inhibitors; 0.2% of 360,000 active; AID 720542;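 further: 0% = vehicle wells and -100% = peptide control; nearly all actives have a fitted effect of over 45% in size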
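AMA1 (3D7) with his tag at 25 nM final met compounds first, then biotinylated RON2 peptide at 25 nM; detection used donor plus acceptor beads, 10 µg/mL apiece, read by AlphaScreen after 30 min at room temperature.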
Pf growth 96h = inhibits malaria parasite growth, 96 h | P. falciparum luciferase reporter growth, 96 h | Potency, µM (titrated, usually from 28.7 µM), inactives show at the highest dose activity change, negative = inhibition, usual class: inhibitors | 6.9% of 320,000 active | AID 504834
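Two parasite generations (96 h, 37 C, 5% CO2) of compound exposure in infected erythrocytes (0.05% parasitemia, 2% hematocrit). Luciferase-reporter P. falciparum; decreased luminescence indicates inhibited growth, aimed at apicoplast-acting delayed death.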
HCV inhibitor = blocks hepatitis C virus; Huh7.5.1 HCVcc-Cre infection, luciferase reporter, 44 h; Potency, µM (doses to about 41.8 µM), for inactives: at the highest dose activity change, negative = inhibition, most hits filed as inhibitors; 3.4% of 340,000 active; AID 651820
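After 44 h co-culture of compound, cells and HCVcc-Cre (~0.5 moi), substrate is added for 15 min at room temperature and luciferase measured over 15 sec. Cells were seeded at 1,000/well and pre-cultured 4 h.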
Numbers without * were called inactive; u = inconclusive; x = not tested or not shown; ! = not confirmed by another sample; [ ] = another dose, or the depositor's remark. The call rests on the fitted dose curve; in most records, active means well fitted curve in the direction sought with a large enough effect; inconclusive means small, poorly fitted or top-dose-only effect, or another doubt; inactive means no such curve, though single readings can be large; an effect the other way counts as inactive or inconclusive. Unless noted, on the % scale 0 is the no-effect control and ±100 the full control effect; potency means the concentration at half of the fitted maximal effect.

SMILES	Pf growth 48h	AMA1-RON2 inh	Pf growth 96h	HCV inhibitor
Cc1ccc(C(=O)Nc2nc(-c3ccccn3)cs2)s1	0.41µM*	-62%	u	u
COc1cccc([C@@H]2Oc3ccc(OC)cc3C(=O)[C@H]2O)c1	-22%	21%	3.7µM*	u
COC(=O)c1cncn1C(C)c1ccccc1 (centres undefined)	u	18%	2.1µM*	u
COc1ccc(CSc2nncn2N)cc1[N+](=O)[O-]	39%	3%[2.32 µM]	7.4µM*	0%
Clc1ccccc1-c1nn2c(-c3ccncc3)nnc2s1	10µM*	-6%	u	u
COc1cc(OC)c(C(=O)OCC(=O)NCCc2ccccc2)cc1OC	103%	-15%	-7%	-20%
O=C(NCc1nnc(SCC(=O)N2CCCC2)o1)c1c(F)cccc1F	-3%	2%	20%	12%
COc1ccc(C(c2nnnn2Cc2ccccc2)N2CCN(c3nc4ccccc4s3)CC2)cc1OC (centres undefined)	10µM*	u	18%	u
COc1ccc(-c2nnn(Cc3ccccc3F)n2)cc1	336%	26%	7%	11µM*
CC1(C2CC2)NC(=O)N(CC(=O)NCC(=O)Nc2ccc(F)c(F)c2F)C1=O (centres undefined)	x	10%	x	-10%
Cc1cccn2cc(-c3ccc(S(=O)(=O)N4CCOCC4)cc3)nc12	-23%	-7%	-26%	-13%
COCc1nc(-c2ccc(-c3ccc(OC)cc3)nc2OC)no1	11%	-3%	u	u
Cc1cc(-c2ccc(Cl)cc2)n2nc(C)cc2n1	-1%	19%	10µM*	u
COc1ccc(CNC(=O)COC(=O)CC2CC3CCC2C3)cc1OC (centres undefined)	1%	13%	-8%	-16%
Cc1ccc(-c2cc(-c3ccccc3)c(C#N)c(Br)n2)cc1	17%	14%	141%	22%
COc1cccc(NC(=O)CN2C(=O)NC(C)(CCC(C)C)C2=O)c1 (centres undefined)	10µM*	-1%	17%	-12%
O=C(Nc1ccc(Cl)cc1)c1cc(S(=O)(=O)N2CCOCC2)cs1	x	1%	-5%	5.6µM*
O=C(Nc1ccc2ccccc2c1)c1ccc(Br)o1	111%	-3%	-29%	-30%
CC(OC(=O)CNC(=O)c1ccccc1F)C(=O)Nc1nc(-c2ccccc2)cs1 (centres undefined)	138%	-8%	129%	14%
CCN(CCNC(=O)C1CCCN(c2ncnc3c2nc2n3CCCCC2)C1)Cc1ccccc1 (centres undefined)	u	7%	10µM*	-3%
CCc1ccc(-c2cc(C)no2)cc1S(=O)(=O)NCCc1ccc(OC)c(OC)c1	0%	0%	12µM*	-30%
COCCN1C(=O)/C(=C/c2ccc(Oc3ccc([N+](=O)[O-])cn3)c(OC)c2)SC1=Nc1ccccc1	-16%	-3%	1.5µM*	u
C=CCn1c(SCc2nc3c(c(=O)[nH]c(=O)n3CCCC)n2CCC)nnc1-c1ccccc1	8.3µM*	1%	x	2%
CCN1CCN(c2ncc(C(=O)Nc3cc(Cl)ccc3OC)c3ccccc23)CC1	u	u	19%	u
Cc1cc(C)c(S(=O)(=O)NCC2CCC(C(=O)NCCCN3CCC(C)CC3)CC2)c(C)c1 (centres undefined)	9.3µM*	-7%	8%	u
SMILES	Pf growth 48h	AMA1-RON2 inh	Pf growth 96h	HCV inhibitor
COc1ccc(-n2c(O)cnc2Nc2nc(C)cc(C)n2)cc1OC	x	-2%	45%	15%
O=C(CN1C(=O)NC2(CCCC2)C1=O)Nc1ccccc1	29%	5%	37%	11%
CCOc1ccccc1NC(=O)CC1Nc2cc(C)c(C)cc2NC1=O (centres undefined)	u	3%	u	u
O=C(NCC(=O)N(c1ccc(F)cc1)C(C(=O)NC1CCCCC1)c1ccncc1)c1ccco1 (centres undefined)	u	0%	7%	14%
Nc1ccc(-c2cc(-c3cccc(N)c3)nc(-c3ccccc3)n2)cc1	13µM*	20%	2.1µM*	23%
CC1CCCC2(C1)NC(=S)c1c(sc3c1CCCC3)N2 (centres undefined)	x	53%	5.2µM*	-15%
COC(=O)c1ccc(C(=O)OC)c(NC(=O)CN(c2ccccc2)S(=O)(=O)N(C)C)c1	u	5%	0%	-7%
Cc1ccc(O)c(N/C=C/C(=O)c2ccc(F)cc2)c1	-17%	83%	u	u
Cc1ccccc1COc1cccc(/C=N/NC(=O)c2nnn(-c3nonc3N)c2C)c1	u	22%	1%	u
CCN(CC)C(=O)/C(=C\c1cccc([N+](=O)[O-])c1)NC(=O)c1ccco1	12%	9%	7%	11%
CCCCN1C(=O)C(=O)N(CC(=O)Nc2cc(OCC)c(N3CCOCC3)cc2OCC)C1=O	10%	-17%	11%	13%
COc1ccc(S(=O)(=O)N2CCC(c3cc(-c4cccc5ccccc45)n[nH]3)CC2)cc1	u	-2%	u	u
Cc1nnc(SCC(=O)Nc2nnc(SCc3cccc(Br)c3)s2)s1	8%	1%	7.4µM*	14%
Cc1ccc(-n2c(SCC(=O)NCCN3C(=O)CSC3=O)nnc2-c2ccccc2F)cc1	-12%	-1%	15µM*	-1%
O=C(COC(=O)c1ccccc1Cc1ccccc1)NC1CCS(=O)(=O)C1 (centres undefined)	4%	-12%	0%	-11%
COc1ccc(Cl)cc1N(C(=O)Nc1cccc(Cl)c1)C1=NCC(C)S1 (centres undefined)	-3%	-1%	u	12%
CN(C)S(=O)(=O)c1cccc(NC(=O)CNc2cccc(S(=O)(=O)N3CCCCC3)c2)c1	x	-9%	x	x
CCc1ccccc1N(C(=O)CNC(=O)c1ccco1)C(C(=O)NC1CCCC1)c1cccnc1 (centres undefined)	6%	-7%	17%	u
Cc1csc(NC(=O)c2cccn2C)n1	281%	-9%	317%	1%
CCN(CC)c1cc2nc(C)n(Cc3ccccc3)c(=O)c2cc1NC(=O)C1CC1	7.4µM*	0%	18%	u
Cc1ccc(NS(=O)(=O)c2ccc(-c3cnc(C4CC4)o3)cc2)cc1	7%	-5%	12µM*	u
CCC(=O)N(Cc1cccs1)C1CCOC(C)(C)C1 (centres undefined)	u	-18%	26%	23%
Cc1ccccc1Nc1nc(N)nc(CN(C)c2ccccc2)n1	-16%	-16%	x	-14%
COc1ccc(-c2cc(C(=O)NCC3CCCO3)c3ccccc3n2)c(OC)c1 (centres undefined)	-53%	0%	u	-30%
CCOC(=O)c1c(NC(=O)CSc2nnc(N)s2)sc(C)c1-c1ccc(C)cc1	u	22%	10µM*	25µM*
Cc1ccc(NC(=O)c2ccc(OCc3c(C)noc3C)cc2)cc1C	x	-6%	x	4.5µM*
CCn1c(C)nnc1SCC(=O)Nc1ccc(N2CCOCC2)cc1	35%	-10%	-21%	x
CN(C)c1ccc2nc3ccc(=[N+](C)C)cc-3sc2c1	0.0067µM*	22%	0.0067µM*!	u
FC(F)(F)c1ccc(Cl)c(N/N=C/c2ccc(N3CCOCC3)s2)c1	u	-26%	7.4µM*	1%
